Shown are actives, neighbours in structure and some others; about 7.5% of the full set was active somewhere.
FLuc counter = counter-screen for miR-21 project: firefly luciferase inhibitors or activators; P08659; hit rate 6.9% among 360,000; purified FLuc, Km substrates, luminescence inhibition; Potency, µM (top dose mostly 57.5 µM), inactives show top-dose activity change, negative = inhibition, hits mostly inhibitors; AID 588342;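 further: plate controls were vehicle for no effect and reference inhibitor for full effect; nearly all actives have a fitted effect of over 55% in size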
Target sequence (P08659 whole entry, looked up): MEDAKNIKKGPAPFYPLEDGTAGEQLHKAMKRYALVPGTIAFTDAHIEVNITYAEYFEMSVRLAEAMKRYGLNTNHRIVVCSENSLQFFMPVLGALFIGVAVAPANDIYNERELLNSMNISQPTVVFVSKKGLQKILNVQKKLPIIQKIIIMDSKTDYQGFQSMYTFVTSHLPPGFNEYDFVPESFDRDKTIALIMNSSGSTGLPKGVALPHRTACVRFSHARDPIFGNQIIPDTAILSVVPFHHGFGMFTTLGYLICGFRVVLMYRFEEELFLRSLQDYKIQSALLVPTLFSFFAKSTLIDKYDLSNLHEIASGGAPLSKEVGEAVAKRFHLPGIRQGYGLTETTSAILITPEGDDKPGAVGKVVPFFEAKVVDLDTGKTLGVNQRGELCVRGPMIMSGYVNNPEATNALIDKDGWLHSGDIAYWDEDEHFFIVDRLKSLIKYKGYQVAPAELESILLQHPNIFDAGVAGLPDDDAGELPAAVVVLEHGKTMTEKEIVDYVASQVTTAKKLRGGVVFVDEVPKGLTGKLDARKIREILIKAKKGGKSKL
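Purified P. pyralis luciferase (10nM final) with 10uM D-luciferin and 10uM ATP (Km levels) in 50mM Tris acetate pH 7.5, 10mM Mg acetate, 0.01% Tween-20, 0.05% BSA; qHTS 6-point titration, ~60 µM downward; luminescence read.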
SMN2 splice enh = enhancers of SMN2 splice variant expression; HEK293 SMN2-luciferase splicing reporter, luminescence, 30-36 h; Potency, µM (titrated, usually from 46.1 µM), for the others: at the top dose activity change, positive = activation, hits mostly activators; hit rate 2.8% among 210,000; further: % of control where 0% means no effect; nearly all actives have a fitted effect of over 55% in size
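qHTS luciferase splicing reporter: luminescence rises when SMN2 exon 7 is included in transfected HEK293 cells. Compound exposure lasted 30-36 h at 37C, with 4.5 mM final sodium butyrate as control, followed by a ONE-Glo read.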
Rab9 promoter act = Rab9 promoter activation; Huh7 Rab9 promoter-luciferase reporter, luminescence, 24 h; Potency, µM (doses to about 9.22 µM), for inactives: at the top dose activation, negative = inhibition, most hits filed as activators; hit rate 2.8% among 320,000; AID 485297; further: % of control where 0% means no effect; nearly all actives have a fitted effect of over 60% in size
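Cells were plated at 1500 per well in reduced-serum medium with 10% FBS and left 2 h. Compound in DMSO was then added for 24 h at 37 °C. Reporter signal was read by luminescence after 10 min with luciferase detection reagent.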
KinaseGlo FLuc = blocks Kinase-Glo luciferase, a counter-screen artifact. Kinase-Glo luciferase, ATP luminescence, 8 min. Potency, µM (top dose mostly 38.3 µM), inactives show at the top dose activity change, negative = inhibition, hits mostly inhibitors. hit rate 0.28% among 200,000. AID 1379; further: on the % scale 0 is the no-effect control and ±100 the full control effect; nearly all actives have a fitted effect of over 60% in size
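Kinase-Glo luciferase light output from ATP and luciferin was measured with 10 uM ATP, within the enzyme's linear range. Buffer: 50 mM imidazole pH 7.2, 50 mM KCl, 7 mM MgCl2, 0.01% Tween 20, 0.05% BSA; luminescence read after 8 min at ambient temperature.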
ELG1 genotoxic = genotoxicity induction in ELG1-luciferase HEK293T cells; hit rate 1.3% among 330,000; HEK293T ELG1-luciferase reporter, luminescence, 16 h; Potency, µM (titrated, usually from 46 µM), inactives show at the highest dose activity change, positive = activation, actives largely listed as activators; AID 504466; further: % of control where 0% means no effect; nearly all actives have a fitted effect of over 60% in size
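Screening used a luciferase reporter fused to human ELG1 in HEK293T cells. Luminescence was read on a CCD plate imager after 16 hr exposure and 30 min ONE-Glo incubation.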
NPC1 promoter act = activators of NPC1 promoter; Huh7 NPC1 promoter luciferase reporter, 24 h; Potency, µM (highest dose often 9.22 µM), without a hit: at the top dose activation, most hits filed as activators; hit rate 2.4% among 320,000; further: % of control where 0% means no effect; nearly all actives have a fitted effect of over 60% in size
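Quantitative HTS used a cell-based reporter: Huh7 cells stably bearing the NPC1 promoter upstream of luciferase were treated with compounds for 24 h, and promoter activation was read as luminescence.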
An asterisk follows results filed as active; u = inconclusive; x = no result given; [ ] = another dose, or the depositor's remark. The call rests on the fitted dose curve; in most records, active means well fitted curve in the direction sought with a large enough effect; inconclusive means small, poorly fitted or top-dose-only effect, or another doubt; inactive means no such curve, though single readings can be large; an effect the other way counts as inactive or inconclusive. Potency means the concentration at half of the fitted maximal effect.

SMILES	FLuc counter	SMN2 splice enh	Rab9 promoter act	KinaseGlo FLuc	ELG1 genotoxic	NPC1 promoter act
Cc1ccccc1NC(=O)Cn1nnc2ccccc21	-10%	2%	9%	4%	1%	7%
COCCNC(=O)/C(C#N)=C/c1ccc(SC)cc1	19µM*	1%	-1%	-1%	u	-5%
CCCCC(CC)CNCC(CC)CCCC (stereo not given)	x	-5%	x	x	x	x
C=CCn1c(-c2ccc(N)cc2)nc2ccccc21	11µM*	u	u	15%	18µM*	14%
COc1ccc(C(=O)NCCCN=C2NS(=O)(=O)c3ccccc32)cc1	-1%	x	1%	x	0%	-1%
O=c1[nH]c(C2CCN(S(=O)(=O)c3ccc(C(F)(F)F)cc3)CC2)nc2c1nnn2Cc1ccccc1	0%	x	-2%	x	0%	-3%
Cc1ccc2nc(-c3ccccc3N)[nH]c2c1	0.76µM*	7.1µM*	0.5µM*	-30%	1.2µM*	1.1µM*
COc1ccc(-c2noc(CSCC(=O)Nc3cc(OC)c(OC)c(OC)c3)n2)cc1OC	-2%	x	x	x	x	x
Cn1cccc1C(=O)N1CCC2(CCCN(c3ccccc3)C2)CC1	x	-12%	x	-2%	x	x
COc1ccc(C(=O)NNC(=O)C(=O)Nc2cccc3ccccc23)cc1	-8%	x	10%	x	4%	-1%
O=C(Nc1ccn(C2CC(OC(=O)c3ccccc3)C(CO)O2)c(=O)n1)c1ccccc1 (stereo not given)	0%	-8%	3%	-7%	-4%	1%
Cc1ccc(Nc2c(-c3c[nH]c4ccccc34)nc3cc(C)ccn23)cc1	-11%	14µM*	x	x	x	x
CN(C)c1nc2c(Br)c(Br)c(Br)c(Br)c2[nH]1	x	12%	-39%[46.1 µM]	1%	x	-38%[46.1 µM]
CN1CCc2c(sc3c2C(=O)NC(c2ccc(OC(=O)c4ccccc4)cc2)N3)C1 (stereo not given)	u	16µM*	x	x	x	x
Cc1ccnc(SCc2cn3c(C)cc(C)nc3n2)n1	0%	23%	-2%	2%	6%	-2%
O=C(Nc1ccc(S(=O)(=O)N2CCCCC2)cc1)c1ccc(F)cc1	-1%	x	-8%	x	-16%	-1%
O=C(O)c1ccc(-n2c(O)c(C=C3N=c4ccccc4=N3)sc2=S)cc1	13µM*	x	-2%	x	-3%	1%
COC(=O)c1ccc(N2NC(=O)/C(=C/c3ccc(OC)c(OC)c3)C2=O)cc1	u	x	-2%	x	0%	1%
Cc1cc(C)n(CC(O)Cn2c3ccccc3c3ccccc32)n1 (stereo not given)	2%	13µM*	-5%	2%	-2%	0%
Cc1cc(NC(=O)CSc2ncccc2C(=O)O)no1	0%	x	1%	-1%	3%	-3%
N#C/C(=C\c1ccc(-c2ccc(C(=O)O)cc2)o1)C(=O)Nc1ccc(F)cc1	2.4µM*	x	u	x	2%	u
Cc1ccc(-c2nnc3ccccc3c2C(=O)Nc2cccc(Cl)c2)cc1	1%	x	x	x	x	x
COc1ccc(C(=O)N/N=C\c2ccoc2)cc1	19µM*	x	26%	x	u	u
c1ccc(-c2noc(CCC3CCCC3)n2)cc1	11µM*	19%	u	1%	u	14%
CCOc1ccc(-c2n[nH]c(=S)o2)cc1	11µM*	17%	20%	8%	16%	-4%
SMILES	FLuc counter	SMN2 splice enh	Rab9 promoter act	KinaseGlo FLuc	ELG1 genotoxic	NPC1 promoter act
COc1ccc(NC(=O)N(C)C[C@H]2Oc3c(NC(=O)C4CC4)cccc3C(=O)N([C@H](C)CO)C[C@@H]2C)cc1	x	x	x	x	3%	x
CCC(CO)NS(=O)(=O)c1cc(-c2nn(C)c(=O)c3ccccc23)ccc1C (stereo not given)	-3%	x	-13%	-2%	6%	-6%
O=C1CCC(C(=O)N2CCCCO2)CN1CCc1ccccc1 (stereo not given)	17µM*	x	u	x	u	u
COc1ccccc1/C=C/C(=O)NCCC1=CCCCC1	11µM*	11µM*	3.2µM*	-1%	u	4µM*
O=C(/C=C/c1ccccc1)NNC(=O)c1cccnc1	-5%	-13%	-2%	-1%	-1%	2%
CCN(CC)c1ccc(NC(=O)C2CCN(c3nnc(-n4cccc4)s3)CC2)c(C)c1	-2%	x	x	x	x	x
CC1=Nc2ccccc2/C1=C/c1c(N)n2c(S(=O)(=O)C(C)C)nsc2nc1=O	24µM*	2%	-4%	2%	1%	-3%
O=C(COC(=O)c1cccs1)NC1CCCCC1	21µM*	1%	5%	-4%	-1%	2%
O=C(Nc1ccc(Cl)c([N+](=O)[O-])c1)c1ccc2c(c1)OCCO2	6µM*	x	0.89µM*	x	u	u
COc1ccc2cc3cc(C(=O)Nc4ccccc4C)oc3nc2c1	-7%	11%	x	x	x	x
CCOc1ccc2nc(SCc3ccccc3C#N)sc2c1	7.6µM*	11µM*	2.5µM*	0%	u	3.2µM*
COc1ccc2c(c1)Cc1sc(NC(C)=O)nc1-2	4.8µM*	5.6µM*	0.79µM*	-4%	8.2µM*	1µM*
CCC(=O)Nc1nc(-c2ccc3c(c2)OCCO3)cs1	6µM*	2.5µM*	3.2µM*	1%	2.1µM*	0.5µM*
O=C(Cn1nnc2ccccc21)Nc1ccc([N+](=O)[O-])cc1	1%	x	-1%	x	2%	-2%
Cc1ccc(OCC(=O)Nc2ccon2)c([N+](=O)[O-])c1	8.5µM*	x	3.2µM*	x	10µM*	3.2µM*
COC(=O)c1cn[nH]c1NC(=S)Nc1ccc(Cl)c(Cl)c1	0.43µM*	10µM*	0.35µM*	0%	0.41µM*	0.63µM*
O=C(c1ccco1)N1CCN(c2ncccn2)CC1	-1%	11%	11%	-4%	7%	-2%
O=C(COc1ccc(Cl)cc1)NCCS(=O)(=O)N1CCN(c2ccccc2F)CC1	-1%	x	-1%	x	-7%	-2%
Cn1c(=N)n(CC(=O)c2ccccc2)c2ccccc21	1.2µM*	x	1.1µM*	x	0.37µM*	3.2µM*
Cc1ccc(Cl)cc1N1CCN(C(=O)c2cc(S(=O)(=O)N3CCCCC3)cn2C)CC1	3%	x	x	x	x	x
COc1cc(/C=C2\SC(c3ccc(C)cc3)=NC2=O)cc(OC)c1OC	2%	24%	-6%	2%	0%	-2%
Cc1ccc(CNC(=O)CCCN2C(=O)CCn3nc(-c4cccn4C)cc32)cc1	-5%	x	x	x	x	x
